Mtb FBA inh – Mtb FBA enzyme inhibitors, primary screen, biochemical, fluorescence, strain H37Rv; Fructose-bisphosphate aldolase (Mycobacterium tuberculosis (strain ATCC 25618 / H37Rv)), …; purified M. tuberculosis FBA, fluorescence read-out; inhibition, % at 1 µM; actives 2.3% (n = 360,000); AID 588726, 2011; in the data active means inhibition above about 27%
Y pestis TopoI – Yersinia pestis topoisomerase I inhibitors, primary screen, biochemical, cleavage product accumulation, plate reader, single point; Y. pestis Topo-I cleavage product accumulation; activity, % at 10 µM; actives 0.064% (n = 360,000); in the data active means activity above about 50%, passing the limit was not always enough
PrPC surface inh – inhibitors of human cell surface prion protein PrPC, primary screen, cell-based, TR-FRET. Major prion protein (Homo sapiens), P04156. TR-FRET read-out. inhibition, % at 13.8 µM. actives 0.43% (n = 370,000). AID 720596, 2013; in the data active means inhibition above about 24%
TcdB inh – TcdB glycohydrolase inhibitors, primary screen, biochemical, single point, plate reader | TcdB glycohydrolase enzymatic assay | inhibition, % at 9.99 µM | actives 0.24% (n = 350,000) | AID 652162, 2013; in the data active means inhibition above about 10%
GDH-TPI counter – GDH-TPI coupling enzyme inhibitors, primary screen, artefact control for M. tuberculosis FBA inhibitor project, biochemical, absorbance, full deck; GDH-TPI coupled enzyme counterscreen, NADH absorbance; inhibition, % at 4.8 µM; actives 1.2% (n = 360,000); AID 588335, 2011; in the data active means inhibition above about 30%
PrPC TRFRET cf – confirmation of inhibitors of cell surface human prion protein, confirmation, cell-based, TR-FRET | shares compounds with PrPC surface inh | cell surface PrPC level | inhibition, % at 13.8 µM | actives 65% (n = 1,500) | AID 743200, 2013; in the data active means inhibition above about 25%
LD9 cytotox – cytotoxicity in LD9 cells, cytotoxicity control for cell surface PrPc inhibitor project, cell-based, luminescence, high throughput; shares compounds with PrPC surface inh; luminescence viability; inhibition, % at 13.8 µM; actives 29% (n = 1,500); AID 743201, 2013; in the data active means inhibition above about 9.5%
Large screens that a line does not name were inactive (follow-up assays come after a bar, where shown). The list is not random: actives were taken first. Their share in the collection is about 3.2%.

CC1(C)CC(NC(=O)c2ccc(F)cc2)CC(C)(C)N1	none
O=C(C[C@@H]1C[C@H]2c3cc(NC(=O)c4cccnc4)ccc3O[C@H]2[C@@H](CO)O1)NCc1ccccc1	none (no result: Mtb FBA inh, Y pestis TopoI, PrPC surface inh, GDH-TPI counter)
O=C1C(Nc2ccc(O)cc2)=C/C(=N/S(=O)(=O)c2cccs2)c2ccccc21	PrPC surface inh 46.1 | PrPC TRFRET cf 58.9 | LD9 cytotox 99.2
CCc1ccc(NC(=O)C2CCCN(S(=O)(=O)c3ccc4c(c3)CCCN4C(C)=O)C2)cc1 (configuration not stated)	PrPC surface inh 24.6 | PrPC TRFRET cf 37.1 | LD9 cytotox inactive
Cc1ccc(S(=O)(=O)Nc2ccc3c(c2)C(=O)N([C@H](C)CO)C[C@@H](C)[C@H](CN(C)C(=O)c2ccccc2)OCCCC[C@@H](C)O3)cc1	none (no result: Mtb FBA inh, Y pestis TopoI, PrPC surface inh, GDH-TPI counter)
CCCc1nc(SCC(=O)NNC(=O)c2ccc(OC)cc2)c2ccccc2n1	PrPC surface inh 93 | PrPC TRFRET cf 115 | LD9 cytotox inactive
CCC(=O)NC(c1ccc(C)cc1)c1ccc2cccnc2c1O (configuration not stated)	PrPC surface inh 29.8 | PrPC TRFRET cf 31.4 | LD9 cytotox 27.8
C[C@@H]1CCCCO[C@@H](CN(C)C(=O)Nc2ccc(F)cc2)[C@@H](C)CN([C@H](C)CO)C(=O)c2cc(NC(=O)c3ccncc3)ccc2O1	none (no result: Mtb FBA inh, Y pestis TopoI, PrPC surface inh, GDH-TPI counter)
Cc1ccc(S(=O)(=O)N(C)C[C@H]2Oc3ccc(NC(=O)CCCN(C)C)cc3CC(=O)N([C@H](C)CO)C[C@@H]2C)cc1	none (no result: Mtb FBA inh, Y pestis TopoI, PrPC surface inh, GDH-TPI counter)
Cc1noc(C)c1S(=O)(=O)N(C)C[C@H]1OCCCC[C@H](C)Oc2ccc(NS(C)(=O)=O)cc2C(=O)N([C@H](C)CO)C[C@@H]1C	none (no result: Mtb FBA inh, Y pestis TopoI, PrPC surface inh, GDH-TPI counter)
CN1CCN(C2CCN(Cc3ccc(O)c4ncccc34)CC2)CC1	PrPC surface inh 34.3 | PrPC TRFRET cf inactive | LD9 cytotox inactive
Cc1csc(NC(=O)c2cc3c(C)nn(Cc4ccccc4Cl)c3s2)n1	PrPC surface inh 33 (no result: TcdB inh) | PrPC TRFRET cf inactive | LD9 cytotox inactive
CC(=O)NC(c1ccc(Cl)cc1)c1ccc2cccnc2c1O (configuration not stated)	PrPC surface inh 40.0 | PrPC TRFRET cf 35.2 | LD9 cytotox 33.4
CC(C)c1ccc(-n2c(-c3ccccc3)c[n+]3c2CCc2ccccc2-3)cc1	PrPC surface inh 40.7 | PrPC TRFRET cf 49.6 | LD9 cytotox 37.4
Cc1noc(C)c1NC(=O)Nc1ccc2c(c1)C(=O)N([C@@H](C)CO)C[C@H](C)[C@H](CN(C)C(=O)NC(C)C)OCCCC[C@H](C)O2	none (no result: Mtb FBA inh, Y pestis TopoI, PrPC surface inh, GDH-TPI counter)
O=C1C(=O)N(CCCn2ccnc2)C(c2cccc(Br)c2)/C1=C(\O)c1ccc2c(c1)OCCO2 (configuration not stated)	PrPC surface inh 30 | PrPC TRFRET cf 43 | LD9 cytotox inactive
CCC(=O)N(C)C[C@@H]1Oc2ncc(-c3ccc(F)cc3)cc2C(=O)N([C@@H](C)CO)C[C@H]1C	none (no result: Mtb FBA inh, Y pestis TopoI, PrPC surface inh, GDH-TPI counter)
CCCNC(=O)N1[C@H](CO)[C@@H]2c3ccccc3N(C(=O)c3ccc(F)cc3)C[C@@H]21	none (no result: Mtb FBA inh, Y pestis TopoI, PrPC surface inh, GDH-TPI counter)
Cc1nn(-c2ccccc2)c2sc(C(=O)N(CC(=O)NC3CCCC3)Cc3ccco3)cc12	none (no result: TcdB inh)
COc1ccc(CN(C)C[C@@H]2OCc3cn(nn3)CCCC(=O)N([C@H](C)CO)C[C@H]2C)cc1	none (no result: Mtb FBA inh, Y pestis TopoI, PrPC surface inh, GDH-TPI counter)
CN(C)CC#Cc1ccc([C@@H]2[C@@H](CO)N3C(=O)CN(C(=O)Cc4cccnc4)C[C@H]23)cc1	none (no result: Mtb FBA inh, Y pestis TopoI, PrPC surface inh, GDH-TPI counter)
O=C(C[C@H]1CC[C@@H]2[C@H](COC[C@H](O)CN2Cc2cc(F)ccc2F)O1)N1CCc2ccccc2C1	none (no result: Mtb FBA inh, Y pestis TopoI, PrPC surface inh, GDH-TPI counter)
Cc1cccc2sc(NC(=O)c3cc(S(=O)(=O)N(C)C)ccc3N3CCCC3)nc12	PrPC surface inh 49.5 | PrPC TRFRET cf 31.0 | LD9 cytotox inactive
CCCc1nc(SCC(=O)NNC(=O)C2CCCCC2)c2ccccc2n1	PrPC surface inh 41 (no result: TcdB inh) | PrPC TRFRET cf 110 | LD9 cytotox inactive
CC(=O)N1CCCc2cc(S(=O)(=O)N3CCCC(C(=O)N4CCN(c5cc(C)ccc5C)CC4)C3)ccc21 (configuration not stated)	PrPC surface inh 25.2 | PrPC TRFRET cf inactive | LD9 cytotox 9.3
Cc1nc(SCC(=O)NNC(=O)c2ccc(F)cc2)c2ccccc2n1	PrPC surface inh 82 | PrPC TRFRET cf 100 | LD9 cytotox inactive
COC(=O)C1(C#N)C(c2ccccc2)C1(C(=O)OC)C(=O)OC (configuration not stated)	none (no result: TcdB inh)
CCOC(=O)CNC(=O)N1Cc2cc(-c3cccc(F)c3)ccc2-n2nncc2C1	none (no result: Y pestis TopoI, GDH-TPI counter)
C[C@H]1CN([C@@H](C)CO)C(=O)c2cccc(NC(=O)c3nc4ccccc4s3)c2O[C@@H]1CN(C)Cc1ccncc1	none (no result: Mtb FBA inh, Y pestis TopoI, PrPC surface inh, GDH-TPI counter)
COc1ccccc1-c1n[nH]c(=S)o1	PrPC surface inh 47.6 (no result: TcdB inh) | PrPC TRFRET cf 47.9 | LD9 cytotox inactive
CCOC(=O)c1c(NC(=O)COc2ccccc2C#N)sc2c1CC(C)(C)NC2(C)C	PrPC surface inh 116.7 | PrPC TRFRET cf 104.3 | LD9 cytotox 30.8
COc1cc(-c2cc(C(=O)NCc3ccco3)c3ccccc3n2)cc(OC)c1OC	none
CCc1nc(SCC(=O)OC(C)C)c2ccccc2n1	PrPC surface inh 83 | PrPC TRFRET cf 97 | LD9 cytotox inactive
O=C(CCC(=O)N(CC(=O)NC1CCCCC1)Cc1ccccc1)Nc1ccccn1	none
Brc1ccc2ncnc(NCc3ccco3)c2c1	PrPC surface inh 26 (no result: TcdB inh) | PrPC TRFRET cf 32 | LD9 cytotox 13
Cc1ccc(Cn2c(SCC(=O)N3CC(=O)Nc4ccccc43)nc3ccccc3c2=O)cc1	PrPC surface inh 29 | PrPC TRFRET cf 45 | LD9 cytotox inactive
CCc1nc2ccccc2[nH]c1=O	PrPC surface inh 37.5 | PrPC TRFRET cf inactive | LD9 cytotox inactive
O=C(Nc1ccccc1)C1=C(c2ccccc2)S(=O)(=O)CCS1(=O)=O	PrPC surface inh 33.3 | PrPC TRFRET cf inactive | LD9 cytotox 69.6
C[C@H](CO)N1C[C@H](C)[C@H](CN(C)S(=O)(=O)c2ccc(F)cc2)Oc2ccc(NC(=O)c3ccncc3)cc2C1=O	none (no result: Mtb FBA inh, Y pestis TopoI, PrPC surface inh, GDH-TPI counter)
O=C1COc2cc(O)ccc21	PrPC surface inh 28 | PrPC TRFRET cf inactive | LD9 cytotox inactive
COCCn1c(SCC(=O)Nc2cccc(NC(C)=O)c2)nc2c([nH]c3ccccc32)c1=O	PrPC surface inh 28.6 | PrPC TRFRET cf inactive | LD9 cytotox inactive
COc1ccc2oc(-c3ccccc3[N+](=O)[O-])cc(=O)c2c1	none
CCc1nnc(NC(=O)Cc2ccc(OC)cc2)s1	none (no result: TcdB inh)
CN(C)c1ccc2c(c1)[C@@H]1C[C@H](CC(=O)N3CCc4ccccc4C3)O[C@@H](CO)[C@@H]1O2	none (no result: Mtb FBA inh, Y pestis TopoI, PrPC surface inh, GDH-TPI counter)
CO[C@H]1CN(C)C(=O)c2cc(NS(C)(=O)=O)ccc2OC[C@H](C)N(C)C[C@H]1C	none (no result: Mtb FBA inh, Y pestis TopoI, PrPC surface inh, GDH-TPI counter)

Bioassay records from PubChem BioAssay.
